The record followed here is publication PMC4336329 (PLoS ONE, 2015).

SMILES strings stand for the structures. Hit rate of the full screen: of about 310,000 compounds, about 14,000 (4.5%) showed an effect of 50% or more. Effects have a minus sign here. The list comes from a sample in which strong results are over-represented; it also holds similar structures and randomly drawn compounds.
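Further: peak tail current of the secondary pulse compared with the same well before compound.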

Sequence of human ether-à-go-go-related gene (hERG) potassium channel (Q12809 whole entry, looked up): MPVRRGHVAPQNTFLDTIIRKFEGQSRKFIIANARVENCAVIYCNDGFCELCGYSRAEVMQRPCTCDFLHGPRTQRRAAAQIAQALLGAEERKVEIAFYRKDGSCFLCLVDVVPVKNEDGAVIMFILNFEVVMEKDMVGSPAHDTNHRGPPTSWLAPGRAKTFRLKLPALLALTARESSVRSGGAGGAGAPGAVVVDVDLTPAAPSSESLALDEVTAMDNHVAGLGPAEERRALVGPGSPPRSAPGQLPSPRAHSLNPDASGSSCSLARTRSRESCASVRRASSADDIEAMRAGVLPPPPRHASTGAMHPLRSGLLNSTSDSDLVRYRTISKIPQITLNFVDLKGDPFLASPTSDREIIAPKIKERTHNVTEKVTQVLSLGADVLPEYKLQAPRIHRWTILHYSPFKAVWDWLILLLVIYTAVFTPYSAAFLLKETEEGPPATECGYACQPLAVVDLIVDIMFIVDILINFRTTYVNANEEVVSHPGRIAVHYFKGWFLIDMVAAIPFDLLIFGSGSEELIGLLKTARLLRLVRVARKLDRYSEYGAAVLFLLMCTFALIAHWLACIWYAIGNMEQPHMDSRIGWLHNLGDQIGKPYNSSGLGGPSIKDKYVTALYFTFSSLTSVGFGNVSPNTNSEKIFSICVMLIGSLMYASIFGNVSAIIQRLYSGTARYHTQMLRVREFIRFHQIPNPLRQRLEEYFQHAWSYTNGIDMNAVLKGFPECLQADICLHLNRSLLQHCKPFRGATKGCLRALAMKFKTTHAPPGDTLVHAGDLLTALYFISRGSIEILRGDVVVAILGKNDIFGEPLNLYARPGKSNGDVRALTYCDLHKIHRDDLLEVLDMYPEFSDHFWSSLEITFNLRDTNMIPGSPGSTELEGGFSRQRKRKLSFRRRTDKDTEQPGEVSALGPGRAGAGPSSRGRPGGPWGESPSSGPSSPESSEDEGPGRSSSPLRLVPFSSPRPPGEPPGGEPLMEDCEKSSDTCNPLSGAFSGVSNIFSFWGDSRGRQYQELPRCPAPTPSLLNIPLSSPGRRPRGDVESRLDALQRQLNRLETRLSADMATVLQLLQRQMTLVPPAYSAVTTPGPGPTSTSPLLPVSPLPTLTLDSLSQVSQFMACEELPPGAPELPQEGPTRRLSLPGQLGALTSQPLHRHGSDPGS

The assay has as its target human ether-à-go-go-related gene (hERG) potassium channel (human, UniProt Q12809). Briefly: primary screen, population patch clamp on CHO cells stably expressing hERG; higher = less effect of the substance.
As to `COc1ccc(NC(=O)CSc2nnc(CNC(=O)COc3ccc(Cl)cc3)o2)c(OC)c1`, the “hERG current change (%, negative = inhibition) at 10uM” value is recorded as -12.9%.
For the compound `COc1cc([C@@H]2C[C@H]3CN(c4ccccc4)C(=O)[C@]34CCCN24)cc(OC)c1OC`, the “hERG current change (%, negative = inhibition) at 10uM” value is reported as -32%.
For `CN1CCN(c2ccc(NC(=O)Oc3ccccc3)cc2)CC1`, the “hERG current change (%, negative = inhibition) at 10uM” value is reported as 17.4%.
As for `O=C(Nc1ccccn1)c1ccc2c(c1)S(=O)(=O)c1ccccc1C2=O`, the “hERG current change (%, negative = inhibition) at 10uM” value is given as 6.46%.
As for `O=C(Cc1ccccc1)NC1CCN(C(=O)c2ccc([N+](=O)[O-])cc2)CC1`, the figure is -47.7%; as for `Nc1nc(SCc2nc3scc(-c4cccs4)c3c(=O)[nH]2)n[nH]1`, 18.9%.
As for `COc1ccc(Cn2c(-c3ccc(Br)cc3)c[n+]3ccccc23)cc1.[Br-]`, the “hERG current change (%, negative = inhibition) at 10uM” value is given as -8.08%.
As for `CCN(CC)c1nc(N2CCN(C)CC2)nc2ccccc12.Cl`, the figure is -44.3%.
As for `CCOC(=O)C1=C(C)N(CC)C(=S)NC1c1ccc(Cl)cc1` (stereo not drawn), the figure is -9.13%; as for `CC1CCCCC1N(C)C1CCN(C(=O)CNC(=O)/C=C/c2cccc(Cl)c2)CC1` (stereo not drawn), -73.6%; as for `Cc1ccc2nc3c(cc(C(=O)NC4CCCC4)c(=N)n3C3CCCCC3)c(=O)n2c1`, -77.2%.
In the case of `CCOC(=O)c1cc2ccccc2nc1C`, the “hERG current change (%, negative = inhibition) at 10uM” value is reported as 5.32%.
As for `CCOC(=O)c1c(NC(=O)CSc2nc3ccc(C)cc3[nH]2)sc2c1CC(C)(C)NC2(C)C`, the figure is -44.3%.
Consider `Cc1cccc(NC(=S)N(CCCN2CCCC2)Cc2cccn2Cc2ccc(Cl)cc2)c1`, for which the “hERG current change (%, negative = inhibition) at 10uM” value is on record as -71.8%.
On to `O=C(COC(=O)/C=C/c1ccc(Cl)cc1)NCCN1C(=O)CSC1=O`, for which the “hERG current change (%, negative = inhibition) at 10uM” value stood at -21.2%.
As to `Cc1csc(SCC(=O)Nc2nnc(C)s2)n1`, the “hERG current change (%, negative = inhibition) at 10uM” value is listed as 15%.
In the case of `COc1cc(OC)cc(Oc2ccc(S(=O)(=O)N3CCCCC3)cc2[N+](=O)[O-])c1`, the “hERG current change (%, negative = inhibition) at 10uM” value is recorded as 1.5%.
As for `O=C(NNc1ccccc1[N+](=O)[O-])Nc1cccc(Cl)c1`, the figure is 19.3%; as for `CC1CN(CCCOc2ccccc2-c2ccccc2)CC(C)O1.O=C(O)C(=O)O` (stereo not drawn), -47.2%.
Turning to `O=C(NNC(=O)c1cccc(S(=O)(=O)N2CCN(c3ccccc3)CC2)c1)c1ccc(Cl)cc1`, the “hERG current change (%, negative = inhibition) at 10uM” value was -59.5%.
As for `Cc1cc(N2CCN(C)CC2)nc2ccc(NC(=S)NC3CC3)cc12`, the figure is 3.2%; as for `CCN(CC)CCN(C(=O)c1ccc([N+](=O)[O-])cc1)c1nc2ccc(OC)cc2s1.Cl`, -49.7%.
Turning to `CSc1ncc(CN2CCN(C3CCCCC3)C(CCO)C2)cn1` (stereo not drawn), the “hERG current change (%, negative = inhibition) at 10uM” value is recorded as -16.9%.
`CCOC(=O)N1CCN(S(=O)(=O)c2ccc(-n3cnnn3)cc2)CC1`: the “hERG current change (%, negative = inhibition) at 10uM” value is recorded as -61.4%.
As for `COc1ccc(C(=O)C2CCCN(Cc3ccsc3)C2)cc1OC` (stereo not drawn), the figure is -73.8%; as for `Cc1cc(NC(=O)C2CCN(S(=O)(=O)Cc3ccccc3)CC2)ccc1-n1cnnn1`, -9.11%.
For the compound `CCOC(=O)C1CCCN(c2nnnn2-c2ccccc2)C1` (stereo not drawn), the “hERG current change (%, negative = inhibition) at 10uM” value is on record as -5.57%.
As for `CCOc1ccc(Cn2nnc(C(=O)NCc3ccc(OC)cc3)c2N)cc1`, the figure is 6.41%; as for `COc1ccccc1NS(=O)(=O)c1cc(C(=O)NCC(c2ccc(F)cc2)N2CCOCC2)ccc1C` (stereo not drawn), -19.1%; as for `O=C(NC1CC1)C1CCN(C2CCN(C(=O)c3c(F)cccc3Cl)CC2)CC1`, 13.3%.
As for `CN(C)C1(CNC(=O)C2CCN(S(=O)(=O)c3ccccc3C(F)(F)F)CC2)CCCCC1`, the figure is -29.8%; as for `Cc1ccccc1OCCn1c(CCNC(=O)C(C)C)nc2ccccc21`, -6.24%; as for `O=C(CNC(=S)N(CCCN1CCOCC1)Cc1cccs1)NC1CCCCCCC1`, -61.1%.
As for `CCOc1ccc(CCNC(=O)CCC(=O)N2CCSc3ccccc32)cc1OCC`, the figure is -2.52%.
Regarding `COC(=O)c1cc(Cl)c(NC(=O)/C=C/c2ccc(Cl)cc2Cl)cc1OC`, the “hERG current change (%, negative = inhibition) at 10uM” value came out at -10.9%.
On to `OC(COCc1ccc(Cl)cc1)CN1CCN(CC(O)COCc2ccc(Cl)cc2)CC1` (stereo not drawn), for which the “hERG current change (%, negative = inhibition) at 10uM” value is -75.2%.
Regarding `Cc1ccc(C)c(NC(=O)COC(=O)c2cccc3c2C(=O)c2ccccc2C3=O)c1`, the “hERG current change (%, negative = inhibition) at 10uM” value stood at -14.2%.
Take `COc1cc2ccccc2cc1C(=O)Nc1ccccc1N1CCN(S(C)(=O)=O)CC1`: the “hERG current change (%, negative = inhibition) at 10uM” value was 6.35%.
As for `CNC(CC(C)C)C(=O)NC1C(=O)NC(CC(N)=O)C(=O)NC2C(=O)NC3C(=O)NC(C(=O)NC(C(=O)O)c4cc(O)cc(O)c4-c4cc3ccc4O)C(O)c3ccc(c(Cl)c3)Oc3cc2cc(c3OC2OC(CO)C(O)C(O)C2OC2C[C@](C)(N)C(O)C(C)O2)Oc2ccc(cc2Cl)C1O` (stereo partly drawn), the figure is 9.61%; as for `COc1ccc(C(CC(=O)N2CCCC2)c2ccc(F)cc2)cc1` (stereo not drawn), -71.5%.
Consider `Cc1nc2ccccc2c(=O)n1Cc1ccco1`, for which the “hERG current change (%, negative = inhibition) at 10uM” value is on record as -7.41%.
As for `Cc1c(C)n(C)c2ccc(C(=O)NCCCN3CCN(C)CC3)cc12`, the “hERG current change (%, negative = inhibition) at 10uM” value is on record as 14.9%.
